According to PubChem BioAssay (EPA / NIEHS):
Where “and” joins values, the source holds several entries; their conditions need not be identical. Equal entries are not always repeated. Inconclusive results are not listed. Calls of active or inactive are those of the source. Rule for the calls, unless noted: active = hit-call score of the fitted dose curve at least 0.9, where 1 is the maximum; inactive = score below 0.9.

Experiments:
[1] = biological target: Retinoic acid receptor RXR-alpha (Homo sapiens) (UniProt P19793); experiment: ATG_RXRa_TRANS: Attagene TRANS-FACTORIAL HepG2 Assay for human Retinoid X Receptor alpha (RXRa) (AID 2283012; active = hit-call score of the fitted dose curve at least 0.9, where 1 is the maximum)
Retinoic acid receptor RXR-alpha (Homo sapiens), sequence (P19793 whole entry, looked up, the tested form may be a part): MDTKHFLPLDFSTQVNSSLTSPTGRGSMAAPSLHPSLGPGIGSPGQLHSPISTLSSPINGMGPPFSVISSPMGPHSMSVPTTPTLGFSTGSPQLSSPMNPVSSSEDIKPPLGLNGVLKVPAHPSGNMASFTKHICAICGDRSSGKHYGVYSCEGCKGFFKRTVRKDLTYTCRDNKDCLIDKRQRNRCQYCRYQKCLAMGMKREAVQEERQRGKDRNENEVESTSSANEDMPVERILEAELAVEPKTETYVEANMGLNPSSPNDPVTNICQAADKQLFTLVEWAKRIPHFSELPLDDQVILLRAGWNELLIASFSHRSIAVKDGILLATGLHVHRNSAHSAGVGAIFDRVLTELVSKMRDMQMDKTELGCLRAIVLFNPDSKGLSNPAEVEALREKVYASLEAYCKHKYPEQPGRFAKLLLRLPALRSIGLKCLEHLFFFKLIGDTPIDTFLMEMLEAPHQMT
How it was run: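 Transient transfection of human HepG2 with multiple GAL4-UAS reporter constructs; 24 h compound exposure; total RNA isolated, reverse-transcribed, PCR-amplified, 6-FAM labelled, HpaI-cut, resolved by capillary electrophoresis. Positive-direction fit versus DMSO.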

[2] = biological target: human Retinoid X Receptor beta (RXRb), RXRB (gene 6257) (UniProt P28702); experiment: ATG_RXRb_TRANS: Attagene TRANS-FACTORIAL HepG2 Assay for human Retinoid X Receptor beta (RXRb) (AID 2283013; active = hit-call score of the fitted dose curve at least 0.9, where 1 is the maximum)
human Retinoid X Receptor beta (RXRb), RXRB (gene 6257), sequence (P28702 whole entry, looked up, the tested form may be a part): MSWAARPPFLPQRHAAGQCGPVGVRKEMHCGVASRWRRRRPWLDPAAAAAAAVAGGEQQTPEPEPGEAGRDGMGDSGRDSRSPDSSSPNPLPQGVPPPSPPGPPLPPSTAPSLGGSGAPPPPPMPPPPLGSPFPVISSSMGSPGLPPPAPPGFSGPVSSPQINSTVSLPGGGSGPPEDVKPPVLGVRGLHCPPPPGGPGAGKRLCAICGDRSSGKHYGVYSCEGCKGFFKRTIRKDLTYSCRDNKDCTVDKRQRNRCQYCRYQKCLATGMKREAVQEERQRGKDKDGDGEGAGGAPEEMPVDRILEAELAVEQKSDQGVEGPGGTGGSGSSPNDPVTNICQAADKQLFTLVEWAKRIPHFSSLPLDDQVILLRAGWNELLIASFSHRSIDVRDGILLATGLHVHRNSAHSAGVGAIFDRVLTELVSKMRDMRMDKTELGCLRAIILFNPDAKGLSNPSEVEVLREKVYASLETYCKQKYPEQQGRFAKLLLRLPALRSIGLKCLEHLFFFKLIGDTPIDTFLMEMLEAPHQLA
How it was run: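 Transfect HepG2 with GAL4-UAS multi-reporter constructs (chimeric NR-Gal4, TRANS format); dose compound 24 h; isolate RNA, RT-PCR, FAM primer extension, HpaI digest; quantify by capillary electrophoresis; positive direction vs DMSO.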

[3] = read-out: E-selectin (Homo sapiens) (UniProt P16581); experiment: BSK_3C_Eselectin: BioMAP Diversity Plus: 3C Assay for Eselectin Biomarker Activity (AID 2283015); settings: primary human endothelial cells (HUVEC); actives raise or lower the signal
How it was run: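 HUVEC, 3C stimulation; compound exposure 24 h; E-selectin by ELISA; gain- or loss-of-signal fitted bidirectionally vs DMSO baseline.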

[4] = read-out: Interleukin-1 alpha (IL1a), IL1A (gene 3552); experiment: BSK_BE3C_IL1a: BioMAP Diversity Plus: BE3C Assay for Interleukin-1 alpha (IL1a) Biomarker Activity (AID 2283016); settings: primary human bronchial epithelial cells; actives raise or lower the signal
How it was run: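 BE3C primary human bronchial epithelium; cpd 24 h; IL-1a by ELISA; bidirectional fit vs DMSO; parallel SRB (0.1% SRB, 10% TCA fix, 560 nm) for cytotoxicity.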

[5] = read-out: Monocyte Chemoattractant Protein-1 (MCP1), CCL2 (gene 6347); experiment: BSK_3C_MCP1: BioMAP Diversity Plus: 3C Assay for Monocyte Chemoattractant Protein-1 (MCP1) Biomarker Activity (AID 2283017); settings: primary human endothelial cells (HUVEC); actives raise or lower the signal
How it was run: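 HUVEC, 3C system; 24 h chemical exposure; MCP-1 by ELISA; bidirectional curve fit vs DMSO baseline.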

[6] = read-out: Monocyte Chemoattractant Protein-1 (MCP1), CCL2 (gene 6347); experiment: BSK_4H_MCP1: BioMAP Diversity Plus: 4H Assay for Monocyte Chemoattractant Protein-1 (MCP1) Biomarker Activity (AID 2283018); settings: primary human endothelial cells (HUVEC); actives raise or lower the signal
How it was run: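 ELISA read-out of MCP-1 from human vascular endothelial primary cells taken at 24 hours after compound exposure. Activity was fitted in both directions relative to DMSO, which served as negative control.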

[7] = read-out: Human Leukocyte Antigen - DR isotype (HLADR), HLA-DRA (gene 3122); experiment: BSK_3C_HLADR: BioMAP Diversity Plus: 3C Assay for Human Leukocyte Antigen - DR isotype (HLADR) Biomarker Activity (AID 2283019); settings: primary human endothelial cells (HUVEC); actives raise or lower the signal
How it was run: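 HUVEC, 3C stimulation, 24 h post-dose; HLA-DR by ELISA; bidirectional curve fit vs DMSO baseline; gain or loss of signal scored.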

[8] = read-out: Interleukin-8 (IL8), CXCL8 (gene 3576); experiment: BSK_3C_IL8: BioMAP Diversity Plus: 3C Assay for Interleukin-8 (IL8) Biomarker Activity (AID 2283020); settings: primary human endothelial cells (HUVEC); actives raise or lower the signal
How it was run: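 ELISA read-out of IL-8 from human umbilical vein endothelium, measured 24 h after chemical dosing. Activity is expressed relative to DMSO negative control, with both increases and decreases fitted.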

[9] = read-out: Monokine induced gamma interferon (MIG), CXCL9 (gene 4283); experiment: BSK_3C_MIG: BioMAP Diversity Plus: 3C Assay for Monokine induced gamma interferon (MIG) Biomarker Activity (AID 2283021); settings: primary human endothelial cells (HUVEC); actives raise or lower the signal;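 for AC50: MIG protein level measured by immunoassay in the treated endothelial cultures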
How it was run: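 Read-out is ELISA detection of MIG on human umbilical vein endothelial cells, taken 24 h after dosing. Gain or loss of signal was scored relative to DMSO controls using bidirectional curve fitting.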

[10] = biological target: human Thyroid Receptor alpha (THRa1), THRA (gene 7067) (UniProt P10827); experiment: ATG_THRa1_TRANS: Attagene TRANS-FACTORIAL HepG2 Assay for human Thyroid Receptor alpha (THRa1) (AID 2283014; active = hit-call score of the fitted dose curve at least 0.9, where 1 is the maximum)
human Thyroid Receptor alpha (THRa1), THRA (gene 7067), sequence (P10827 whole entry, looked up, the tested form may be a part): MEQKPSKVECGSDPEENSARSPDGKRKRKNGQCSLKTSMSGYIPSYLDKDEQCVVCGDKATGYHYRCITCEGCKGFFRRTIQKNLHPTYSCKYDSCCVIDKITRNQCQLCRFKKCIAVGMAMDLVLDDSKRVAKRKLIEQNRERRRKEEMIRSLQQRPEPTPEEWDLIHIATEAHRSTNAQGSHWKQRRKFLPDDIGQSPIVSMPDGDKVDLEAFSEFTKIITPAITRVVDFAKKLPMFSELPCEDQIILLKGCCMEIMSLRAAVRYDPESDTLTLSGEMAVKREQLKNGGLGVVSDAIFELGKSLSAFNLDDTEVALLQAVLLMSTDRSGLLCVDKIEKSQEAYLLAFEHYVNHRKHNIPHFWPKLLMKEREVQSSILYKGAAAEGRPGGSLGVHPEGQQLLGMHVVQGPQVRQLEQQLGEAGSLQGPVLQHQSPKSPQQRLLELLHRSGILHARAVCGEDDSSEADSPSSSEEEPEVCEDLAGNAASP
How it was run: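 Transient HepG2 transfection, NR-Gal4 chimera driving GAL4-UAS reporters; 24 h compound exposure; total RNA, oligo(dT) RT, PCR, fluorescent primer extension, capillary electrophoresis. Upward direction vs DMSO control.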

Measured: AC50

E-selectin (Homo sapiens), sequence (P16581 whole entry, looked up): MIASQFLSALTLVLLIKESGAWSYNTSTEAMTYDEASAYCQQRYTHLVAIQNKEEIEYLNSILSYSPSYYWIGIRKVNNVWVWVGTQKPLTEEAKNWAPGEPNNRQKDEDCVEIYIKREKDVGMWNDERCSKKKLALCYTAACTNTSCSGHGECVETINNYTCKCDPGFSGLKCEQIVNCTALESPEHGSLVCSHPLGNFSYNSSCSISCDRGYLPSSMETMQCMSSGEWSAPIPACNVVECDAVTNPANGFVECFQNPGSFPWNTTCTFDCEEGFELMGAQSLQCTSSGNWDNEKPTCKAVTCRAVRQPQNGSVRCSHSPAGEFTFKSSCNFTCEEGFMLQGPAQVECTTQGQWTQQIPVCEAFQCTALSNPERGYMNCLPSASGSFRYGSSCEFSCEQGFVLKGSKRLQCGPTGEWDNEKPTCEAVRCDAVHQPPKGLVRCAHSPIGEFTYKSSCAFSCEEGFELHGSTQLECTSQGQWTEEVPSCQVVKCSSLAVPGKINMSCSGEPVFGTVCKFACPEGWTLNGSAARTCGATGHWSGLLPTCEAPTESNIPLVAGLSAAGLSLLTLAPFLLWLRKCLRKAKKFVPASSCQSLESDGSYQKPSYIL

C=C(C)C(=O)OCCC(F)(F)C(F)(F)C(F)(F)C(F)(F)C(F)(F)C(F)(F)F
not listed: [10]
inactive: all other assays above

CCCCCCCCCCCCCC[N+](C)(C)C
inactive: [1] | [2]
active: [3] 8.8 µM | [4] 3.83 µM | [6] 1.69 µM | [7] 2.1 µM | [8] 6.77 µM | [9] 8.96 µM

Oc1cc2ccccc2c2ccccc12
active: [3] 8.36 µM | [4] 17.7 µM | [5] 10 µM | [6] 7.67 µM | [7] 6.95 µM | [8] 9.59 µM | [9] 11.3 µM
inactive: [1] | [2]

CCCCC(CC)COC(=O)CCCCC(=O)OCC(CC)CCCC (centres undefined)
active: [2] 49.1 µM
not listed: [5] | [10]
inactive: all other assays above

COCC(C)OCC(C)O (centres undefined)
not listed: [1] | [2] | [10]
inactive: all other assays above

CC(=O)NC1(c2cccc(F)c2)CCN(CC[C@@]2(c3ccc(Cl)c(Cl)c3)CN(c3ccccc3)C(=O)CO2)CC1
active: [1] 49.7 µM | [3] 30.7 µM | [5] 23.5 µM | [7] 24.9 µM | [8] 17.8 µM
inactive: [4] | [6] | [9]

CC#C[C@]1(O)CC[C@H]2[C@@H]3CCC4=CC(=O)CCC4=C3[C@@H](c3ccc(N(C)C)cc3)C[C@@]21C
active: [3] 29.3 µM | [4] 32.1 µM | [6] 20 µM | [7] 37.7 µM | [8] 31.1 µM | [9] 38.3 µM
inactive: [1] | [10]

c1ccc2c(c1)ccc1ccccc12
active: [2] 44.9 µM
not listed: [5] | [10]
inactive: all other assays above

CC(C)(C)CC(C)(C)c1ccc(O)c(-n2nc3ccccc3n2)c1
not listed: [1] | [10]
inactive: all other assays above

CCCCCCCCCCCCN1CCCC1=O
active: [3] 31.8 µM | [4] 33.2 µM | [6] 27.8 µM | [7] 30.2 µM | [8] 29.4 µM | [9] 36.7 µM
inactive: [1] | [2]

Cc1oc(-c2ccccc2)nc1CCOc1ccc(C[C@H](Nc2ccccc2C(=O)c2ccccc2)C(=O)O)cc1
inactive: [1]
active: [3] 31.1 µM | [4] 5.44 µM | [5] 32.5 µM | [6] 20 µM | [7] 28.5 µM | [8] 28.5 µM | [9] 36.8 µM

CC(C)(C)c1cc(C(C)(C)C)c(O)c(C(C)(C)C)c1
active: [1] 217 nM and 1.04 µM | [2] 18.6 nM and 320 nM
not listed: [5] | [10]
inactive: all other assays above

COc1ccc([N+](=O)[O-])cc1N
not listed: [2]
inactive: all other assays above

O=C1OC2(c3ccccc31)c1cc(Br)c(O)c(Br)c1Oc1c2cc(Br)c(O)c1Br
inactive: [2] | [10]

FC(F)(I)C(F)(F)C(F)(F)C(F)(F)C(F)(F)C(F)(F)I
active: [2] 20.5 µM | [4] 30 µM [middle of 5 runs]

NC(=O)N(O)[C@@H]1C=C[C@H](Oc2cccc(Oc3ccc(F)cc3)c2)C1
not listed: [1] | [10]
inactive: all other assays above

Oc1cccc(O)c1
not listed: [2] | [5] | [10]
inactive: all other assays above

CCCOc1sc(C(=O)N2CCC(c3cc(CN)ccc3F)CC2)c(C)c1Br
inactive: [1] | [2]
active: [3] 11.1 µM | [4] 5.86 µM | [6] 9.52 µM | [7] 7.77 µM | [8] 8.8 µM | [9] 11.1 µM

Cc1cc(CCN2CCN(c3nsc4ccccc34)CC2)cc2c1NC(=O)CC2(C)C
active: [3] 30.9 µM | [4] 30.5 µM | [5] 30.7 µM | [6] 8.35 µM | [7] 10.9 µM | [8] 33.1 µM | [9] 35.8 µM
inactive: [1]

NC(=O)N1C(=O)C(C(=O)c2cc(Cl)cs2)c2cc(F)c(Cl)cc21 (centres undefined)
inactive: [1] | [3] | [6] | [8] | [9]
active: [4] 7.87 µM | [7] 13.4 µM

CCOC(=O)CC(O)(CC(=O)OCC)C(=O)OCC
not listed: [2] | [5] | [10]
inactive: all other assays above

CC(C)CCCCCCOC(=O)CCCCC(=O)OCCCCCCC(C)C
active: [2] 52.9 µM
not listed: [1] | [10]
inactive: all other assays above

CN1CCC[C@H]1c1cccnc1
not listed: [2] | [5] | [10]
inactive: all other assays above

CCCCC(CC)COC(=O)CCCCC(=O)OCc1ccccc1 (centres undefined)
active: [2] 80.6 µM
not listed: [1] | [5] | [10]
inactive: all other assays above

CC1=C(/C=C/C(C)=C/C=C/C(C)=C/C(=O)O)C(C)(C)CCC1
active: [3] 20 µM | [7] 19.6 µM
inactive: [4] | [6] | [8] | [9]

COCC(C)O (centres undefined)
not listed: [1] | [5] | [10]
inactive: all other assays above

CCCOC(=O)c1ccc(O)cc1
not listed: [1] | [5]
inactive: all other assays above

O=C(OCCOCCOC(=O)c1ccccc1)c1ccccc1
not listed: [1] | [2] | [10]
inactive: all other assays above

CC[C@H](C)[C@@H](C(=O)O)n1sc2ccccc2c1=O
not listed: [1] | [5]
inactive: all other assays above

CC(O)CO (centres undefined)
not listed: [2] | [5] | [10]
inactive: all other assays above

CCCCCCC(=O)O
not listed: [2] | [10]
inactive: all other assays above

Cc1cc(C)c(O)c(C)c1
not listed: [1] | [5] | [10]
inactive: all other assays above

CCCCOCCO
not listed: [1] | [2] | [10]
inactive: all other assays above

CN1CCN(c2ccccc2/C=C2\SCCN(c3ccc(Cl)c(Cl)c3)C2=O)CC1
active: [4] 30.9 µM | [5] 7.36 µM | [6] 20 µM | [7] 11.3 µM | [8] 3.55 µM
inactive: [1] | [3] | [9]

CCc1nn(C2CCCCC2)c2cc(C3(C#N)CCC(C(=O)O)CC3)ccc12 (centres undefined)
active: [3] 9.4 µM | [7] 20 µM | [8] 7 µM
not listed: [5] | [10]
inactive: all other assays above

CCC(=C(c1ccc(O)cc1)c1ccc(OCCN(C)C)cc1)c1ccccc1
inactive: [1] | [2]
active: [3] 11.1 µM | [4] 9.53 µM | [6] 12.5 µM | [7] 8.28 µM | [8] 9.28 µM | [9] 11.1 µM

COc1cc(CCC(=O)CC(=O)CCc2ccc(O)c(OC)c2)ccc1O
inactive: [2]

O=[N+]([O-])c1ccc(O)cc1
not listed: [1] | [2] | [10]
inactive: all other assays above
